Results filed as inconclusive are left out. Where a call stands in place of a potency, no number is given. Activity calls are given as the source filed them. The call rests on the fitted dose curve; in most records, active means well fitted curve in the direction sought with a large enough effect; inconclusive means small, poorly fitted or top-dose-only effect, or another doubt; inactive means no such curve, though single readings can be large; an effect the other way counts as inactive or inconclusive. Residues, ends and D or L forms follow the SMILES beside them. *: point of attachment. Cbz = O=C(OCc1ccccc1)*
Legend:
Hek293T = assay: Primary qHTS to identify gynecologic anti-cancer compounds using libraries of approved drugs and bioactive compounds (AID 1345084); settings: Gynecologic cancer cell panel viability, ATPlite luminescence, 48 h, control line for the selectivity index; series mostly up to 57.5 µM; further: nearly all actives have a fitted effect of over 55% in size
Procedure, shortened: (§1)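 Cell viability after 48 h drug treatment, ATPlite luminescence readout; five doses.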

OV90 = assay: as above; settings: Gynecologic cancer cell panel viability, ATPlite luminescence, 48 h; series mostly up to 57.5 µM
Procedure, shortened: as §1

PA-1 = assay: as above; settings: Gynecologic cancer cell panel viability, ATPlite luminescence, 48 h; series mostly up to 57.5 µM
Procedure, shortened: as §1

SKOV3 = assay: as above; settings: Gynecologic cancer cell panel viability, ATPlite luminescence, 48 h; series mostly up to 57.5 µM
Procedure, shortened: as §1

Tov-21-G = assay: as above; settings: Gynecologic cancer cell panel viability, ATPlite luminescence, 48 h; series mostly up to 57.5 µM
Procedure, shortened: as §1

Tov112D = assay: as above; settings: Gynecologic cancer cell panel viability, ATPlite luminescence, 48 h; series mostly up to 57.5 µM
Procedure, shortened: as §1

JEG-3 = assay: as above; settings: Gynecologic cancer cell panel viability, ATPlite luminescence, 48 h; series mostly up to 57.5 µM
Procedure, shortened: as §1

[1] = qHTS assay to identify inhibitors of the type 1 interferon - major histocompatibility complex class I in skeletal muscle: Counter screen cell viability and HiBit confirmation (AID 1347412); settings: iHSKM muscle cells + IFN-b, HiBiT or CellTiter-Glo, 24 h; Potency: HiBiT; Viability, at 45.9 µM (top of the series); further: nearly all actives have a fitted effect of over 60% in size
Procedure, shortened: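 HLA-B*08:01–HiBiT knock-in immortalized human myoblasts (C25cl48) stimulated with 4.0 ng/ml human IFN-beta and dosed with compound in a 12-point 1:3 titration (top final 46 uM). After 24 hrs at 37 C, HiBiT lytic luminescence or CellTiter Glo ATP read out.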

[2] = Drug repurposing screens with cells derived from glioblastoma tumor samples (AID 1345199); settings: GBM patient neurospheres viability, ATP luminescence, 48 h; Potency: tumour line A; series mostly up to 46.1 µM; further: nearly all actives have a fitted effect of over 40% in size
Procedure, shortened: (§2)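 Four patient lines of CD133+ GBM neurospheres were screened at several concentrations; hits were retested in those lines plus three slower-growing GBM lines, using 48-hour treatment and ATP-based viability.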

astro = assay: as above; settings: viability, ATP luminescence, 48 h; series mostly up to 45.9 µM
Procedure, shortened: as §2
Potency means the concentration at half of the fitted maximal effect.

## c1cncc(CN2CCC(n3ncc4c(N5CCOCC5)nc(-c5ccc6[nH]ccc6c5)nc43)CC2)c1
Hek293T
  Potency: 11.2 µM (active)
OV90
  Potency: 22.4 µM (active)
PA-1
  Potency: 17.8 µM (active)
SKOV3
  Potency: 10 µM (active)
Tov-21-G
  Potency: 12.6 µM (active)
Tov112D
  Potency: 28.2 µM (active)

## COc1cc(CCc2cc(NC(=O)c3ccc(N4C[C@@H](C)N[C@@H](C)C4)cc3)n[nH]2)cc(OC)c1
Hek293T
  Potency: inactive
JEG-3
  Potency: inactive
PA-1
  Potency: 20 µM (active)
[1]
  Potency: inactive

## C[N+]1(C)[C@@H]2C[C@@H](OC(=O)C(O)(c3cccs3)c3cccs3)C[C@H]1[C@@H]1O[C@@H]12
Hek293T
  Potency: inactive
JEG-3
  Potency: inactive
OV90
  Potency: inactive
PA-1
  Potency: inactive
SKOV3
  Potency: inactive
Tov-21-G
  Potency: inactive
Tov112D
  Potency: inactive

## CN1CCc2c(c3ccccc3n2Cc2ccc(C(=O)NO)cc2)C1
Hek293T
  Potency: inactive
JEG-3
  Potency: inactive
OV90
  Potency: inactive
SKOV3
  Potency: inactive
Tov112D
  Potency: inactive

## CCn1c(=O)c2c(nc(C=Cc3ccc(OC)c(OC)c3)n2C)n(CC)c1=O
Hek293T
  Potency: inactive
JEG-3
  Potency: inactive
OV90
  Potency: inactive
PA-1
  Potency: inactive
SKOV3
  Potency: inactive
Tov-21-G
  Potency: inactive
Tov112D
  Potency: inactive

## CC1(C)O[C@@H]2C[C@H]3[C@@H]4CCC5=CC(=O)C=C[C@]5(C)[C@@H]4[C@@H](O)C[C@]3(C)[C@]2(C(=O)CO)O1
Hek293T
  Potency: inactive
JEG-3
  Potency: inactive
OV90
  Potency: inactive
PA-1
  Potency: inactive
SKOV3
  Potency: inactive
Tov-21-G
  Potency: inactive
Tov112D
  Potency: inactive

## CCCCC(=O)O[C@]1(C(=O)CO)[C@@H](C)C[C@H]2[C@@H]3CCC4=CC(=O)C=C[C@]4(C)[C@@]3(F)[C@@H](O)C[C@@]21C
Hek293T
  Potency: inactive
JEG-3
  Potency: inactive
OV90
  Potency: inactive
PA-1
  Potency: inactive
Tov-21-G
  Potency: inactive
Tov112D
  Potency: inactive
[1]
  Potency: inactive

## N[C@H]1CN(c2c(F)cc3c(=O)c(C(=O)O)cn(C4C[C@@H]4F)c3c2Cl)CC12CC2 (stereo partly specified)
Hek293T
  Potency: inactive
JEG-3
  Potency: inactive
OV90
  Potency: inactive
PA-1
  Potency: inactive
SKOV3
  Potency: inactive
Tov-21-G
  Potency: inactive
Tov112D
  Potency: inactive
[2]
  Potency: inactive
astro
  Potency: inactive

## O=C(O)c1ccc(Nc2ncc3c(n2)-c2ccc(Cl)cc2C(c2c(F)cccc2F)=NC3)cc1
Hek293T
  Potency: inactive
JEG-3
  Potency: inactive
OV90
  Potency: inactive
SKOV3
  Potency: inactive
Tov-21-G
  Potency: inactive

## Nc1ccn(C2CO[C@H](CO)O2)c(=O)n1 (stereo partly specified)
Hek293T
  Potency: inactive
JEG-3
  Potency: inactive
OV90
  Potency: inactive
PA-1
  Potency: inactive
SKOV3
  Potency: inactive
Tov-21-G
  Potency: inactive
Tov112D
  Potency: inactive
astro
  Potency: inactive

## Cc1cn([C@@H]2O[C@H](CO)[C@@H](O)[C@H]2F)c(=O)[nH]c1=O
Hek293T
  Potency: inactive
JEG-3
  Potency: inactive
OV90
  Potency: inactive
PA-1
  Potency: inactive
SKOV3
  Potency: inactive
Tov-21-G
  Potency: inactive
Tov112D
  Potency: inactive

## CCN(CC)Cc1ccc2cc(COC(=O)Nc3ccc(C(=O)NO)cc3)ccc2c1
Hek293T
  Potency: 10 µM (active)
JEG-3
  Potency: 3.55 µM (active)
OV90
  Potency: 1 µM (active)
PA-1
  Potency: 1.78 µM (active)
Tov-21-G
  Potency: 7.94 µM (active)
Tov112D
  Potency: 7.08 µM (active)

## Cc1ccc2nc(NCCN)c3ncc(C)n3c2c1
[1]
  Potency: 3.13 µM (active)

## Cc1cnc(NC(=O)Nc2cc(Br)c(C)cc2OC[C@@H]2CNCCO2)cn1
[1]
  Potency: inactive

## CCc1ccc(C(=O)Nc2cc(CN3CCN(C)CC3)cc(C(F)(F)F)c2)cc1C#Cc1cnc2ccnn2c1
OV90
  Potency: inactive
[1]
  Potency: 24.9 µM (active)

## C[C@H]1[C@@H](OC(=O)CCC(=O)O)O[C@@H]2O[C@@]3(C)CC[C@@H]4[C@H](C)CC[C@@H]1[C@@]24OO3
OV90
  Potency: inactive
SKOV3
  Potency: inactive

## CC(C)c1cnn2c(NCc3ccccc3)cc(NCCCCCCN)nc12
[1]
  Potency: inactive

## FC(F)c1nc2ccccc2n1-c1nc(N2CCOCC2)nc(N2CCOCC2)n1
Hek293T
  Potency: 2.24 µM (active)
PA-1
  Potency: 2 µM (active)
SKOV3
  Potency: 2.82 µM (active)

## CN(C)CCN1C(=O)c2cccc3cc(N)cc(c23)C1=O
[1]
  Potency: 8.83 µM (active)

## C=CC(=O)Nc1ccc2ncnc(Nc3ccc(OCc4cccc(F)c4)c(Cl)c3)c2c1
JEG-3
  Potency: inactive
OV90
  Potency: inactive
PA-1
  Potency: inactive
SKOV3
  Potency: inactive
Tov-21-G
  Potency: 10 µM (active)

## CC1(C)[C@H](O[C@H]2O[C@H](C(=O)O)[C@@H](O)[C@H](O)[C@H]2O[C@@H]2O[C@H](C(=O)O)[C@@H](O)[C@H](O)[C@H]2O)CC[C@@]2(C)[C@H]1CC[C@]1(C)[C@H]2C(=O)C=C2[C@H]3C[C@@](C)(C(=O)O)CC[C@]3(C)CC[C@]21C
[2]
  Potency: inactive
astro
  Potency: inactive

## CC(C)N1[N]C(=C2C=c3cc(O)ccc3=N2)c2c(N)ncnc21
astro
  Potency: 3.55 µM (active)

## COc1cc(O)c2c(c1)C1OC1C[C@H](O)[C@H](O)C(=O)C=CC[C@H](C)OC2=O (stereo partly specified)
[1]
  Potency: 8.83 µM (active)

## C[C@H]1C[C@H]2[C@@H]3CCC4=CC(=O)C=C[C@]4(C)[C@@H]3C(=O)C[C@]2(C)[C@@]1(O)C(=O)CO
[2]
  Potency: inactive
astro
  Potency: inactive

## Cc1cc(Nc2ncc3c(n2)N(C)C(=O)N(c2cc(NC(=O)c4cccc(C(F)(F)F)c4)ccc2C)C3)n(C)n1
[1]
  Potency: 0.883 µM (active)

## C[C@@H](Cc1cc2c(c(C(N)=O)c1)N(CCCO)CC2)NCCOc1ccccc1OCC(F)(F)F
JEG-3
  Potency: inactive
PA-1
  Potency: 31.6 µM (active)

## C#CCC(Cc1cnc2nc(N)nc(N)c2n1)c1ccc(C(=O)N[C@@H](CCC(=O)O)C(=O)O)cc1 (stereo partly specified)
astro
  Potency: inactive

## Cc1cnc(Nc2ccc(N3CCN(C)CC3)cc2)nc1Nc1cccc(S(=O)(=O)NC(C)(C)C)c1
[1]
  Potency: 2.79 µM (active)

## Nc1ccc(C(=O)Nc2cccc(-c3nc(N4CCOCC4)c4oc5ncccc5c4n3)c2)cn1
PA-1
  Potency: 3.16 µM (active)
SKOV3
  Potency: 15.8 µM (active)

## Cc1cnc(Nc2ccc(CN3CCOCC3)cc2)nc1Nc1cccc(S(=O)(=O)NC(C)(C)C)c1
JEG-3
  Potency: 17.8 µM (active)
OV90
  Potency: 22.4 µM (active)
PA-1
  Potency: 1.58 µM (active)
SKOV3
  Potency: 7.08 µM (active)
Tov-21-G
  Potency: 2.24 µM (active)
Tov112D
  Potency: 5.01 µM (active)
[1]
  Potency: 8.83 µM (active)

## CCCCCCCCCCCCCCCC(=O)OC[C@@H](NC(=O)C(Cl)Cl)[C@H](O)c1ccc([N+](=O)[O-])cc1
[2]
  Potency: inactive
astro
  Potency: inactive

## COC1=C(OC)C(=O)C(CC=C(C)CCC=C(C)CCC=C(C)CCC=C(C)CCC=C(C)CCC=C(C)CCC=C(C)CCC=C(C)CCC=C(C)CCC=C(C)C)=C(C)C1=O
[2]
  Potency: inactive
astro
  Potency: inactive

## CCCCCCCN(CC)CCCC(O)c1ccc(NS(C)(=O)=O)cc1 (stereo unspecified)
astro
  Potency: inactive

## CC(C)C[C@H](NC(=O)[C@@H](NC(=O)c1cccc(-c2ccccc2)n1)[C@@H](C)O)B(O)O
Hek293T
  Potency: 0.316 µM (active)
OV90
  Potency: 0.316 µM (active)
Tov-21-G
  Potency: 0.112 µM (active)
[1]
  Potency: 0.0557 µM (active)

## Oc1ccc([C@@H]2Oc3ccc(O)cc3[C@@H]3CCC[C@@H]32)cc1
OV90
  Potency: inactive
Tov-21-G
  Potency: inactive

## Nc1ccn(C[C@@H](CO)OCP(=O)(O)O)c(=O)n1
[2]
  Potency: inactive
astro
  Potency: inactive

## N#Cc1c(C2CCNCC2)cc(-c2c(O)cccc2OCC2CC2)nc1N
Hek293T
  Potency: inactive
OV90
  Potency: inactive
Tov-21-G
  Potency: 14.1 µM (active)
Tov112D
  Potency: inactive
[1]
  Potency: inactive

## Cc1ccc(-n2[nH]c(C)c(N=Nc3cccc(-c4cccc(C(=O)O)c4)c3O)c2=O)cc1C
JEG-3
  Potency: inactive
OV90
  Potency: inactive
PA-1
  Potency: 1.58 µM (active)
SKOV3
  Potency: inactive

## O=C1c2c(O)cccc2[C@@H]([C@@H]2O[C@H](CO)[C@@H](O)[C@H](O)[C@H]2O)c2cc(CO)cc(O)c21
[2]
  Potency: inactive
astro
  Potency: inactive

## CCS(=O)(=O)Nc1ccc2[nH]c(O)c(C(=Nc3ccc(CN4CCCCC4)cc3)c3ccccc3)c2c1
[1]
  Potency: 0.625 µM (active)

## COC[C@H](NC(=O)c1cnc(C)s1)C(=O)N[C@@H](COC)C(=O)N[C@@H](Cc1ccccc1)C(=O)[C@@]1(C)CO1
[1]
  Potency: 0.198 µM (active)

## CCCCOc1ccc(C(=O)Nc2ccc(F)cc2F)cc1
JEG-3
  Potency: inactive
OV90
  Potency: inactive
PA-1
  Potency: inactive
Tov-21-G
  Potency: inactive
Tov112D
  Potency: inactive

## Cc1onc(-c2ccccc2)c1C(=O)N[C@@H]1C(=O)N2[C@@H](C(=O)O)C(C)(C)S[C@@H]12
[2]
  Potency: inactive
astro
  Potency: inactive

## CC(C)c1cc(C(C)C)c(CC(=O)NS(=O)(=O)Oc2c(C(C)C)cccc2C(C)C)c(C(C)C)c1
JEG-3
  Potency: inactive
OV90
  Potency: inactive
SKOV3
  Potency: inactive
Tov-21-G
  Potency: inactive
Tov112D
  Potency: inactive
[1]
  Potency: inactive

## Cn1cc(CNCC2CCN(c3ncc(C(=O)NO)cn3)CC2)c2ccccc21
[1]
  Potency: 0.157 µM (active)

## COc1ccc(S(=O)(=O)Nc2cccnc2Nc2ccc(O)cc2)cc1
JEG-3
  Potency: 2 µM (active)
PA-1
  Potency: 1 µM (active)
SKOV3
  Potency: 6.31 µM (active)
Tov112D
  Potency: 1.78 µM (active)

## CC(C)C[C@@H](C=O)NC(=O)[C@H](CC(C)C)NC(=O)[C@H](CC(C)C)NC(=O)OCc1ccccc1 (Cbz-Leu-Leu-Leu-aldehyde)
[1]
  Potency: 6.25 µM (active)

## O=C(O)C(=O)Nc1cccc(C2=NN=N[N]2)c1
[2]
  Potency: inactive
astro
  Potency: inactive
